Assay results reported in PubChem BioAssay (NCATS).
Results filed as inconclusive are left out. Activity calls are given as the source filed them. The call rests on the fitted dose curve; in most records, active means well fitted inhibition curve with a large enough effect; inconclusive means small, poorly fitted or top-dose-only effect; inactive means flat fitted curve, though single readings scatter.

How the values were obtained:
JCK = test: qHTS profiling for inhibitors of Plasmodium falciparum proliferation (AID 504749); further: potency means the concentration at half of the fitted maximal effect; details: P. falciparum in erythrocytes, SYBR Green DNA, 72 h; series mostly up to 28.7 µM
Outline: (§1)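 Infected RBCs, 0.3% parasitemia/2.5% Hct final; cpd 72 h, 37 C, 5% CO2; lysis buffer with saponin/triton/SYBR Green I, o/n RT dark; FI 485/535; norm. to artemisinin (0.29 uM) and DMSO.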

PC15 = test: as above; details: P. falciparum in erythrocytes, SYBR Green DNA, 72 h; series mostly up to 28.7 µM
Outline: as §1

PC26 = test: as above; details: P. falciparum in erythrocytes, SYBR Green DNA, 72 h; series mostly up to 28.7 µM
Outline: as §1

PC49 = test: as above; details: P. falciparum in erythrocytes, SYBR Green DNA, 72 h; series mostly up to 28.7 µM
Outline: as §1

SC27B = test: as above; details: P. falciparum in erythrocytes, SYBR Green DNA, 72 h; series mostly up to 28.7 µM
Outline: as §1

TAB109 = test: as above; details: P. falciparum in erythrocytes, SYBR Green DNA, 72 h; series mostly up to 28.7 µM
Outline: as §1

TAB165 = test: as above; details: P. falciparum in erythrocytes, SYBR Green DNA, 72 h; series mostly up to 28.7 µM
Outline: as §1

W2 = test: as above; details: P. falciparum in erythrocytes, SYBR Green DNA, 72 h; series mostly up to 28.7 µM
Outline: as §1

CRL-7250 = normal cell line; test: Cytotoxic Profiling of Annotated Libraries Using Quantitative High-Throughput Screening (AID 1296008); details: Five cell lines viability, CellTiter-Glo ATP luminescence, 48-72 h; max response: hits give low values; further: potency means the concentration at half of the fitted maximal effect; on max response: on the % scale 0 is the no-effect control and ±100 the full control effect
Outline: (§2)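 Cytotoxicity was measured as CellTiter-Glo ATP luminescence, read after 10 min at room temperature. Compound treatment of the cells lasted 48 or 72 hr at 37 degrees Celsius in a qHTS format.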

KB-3-1 = test: as above; details: Five cell lines viability, CellTiter-Glo ATP luminescence, 48-72 h; max response: hits give low values
Outline: as §2

NIH3T3 = test: as above; details: Five cell lines viability, CellTiter-Glo ATP luminescence, 48-72 h; max response: hits give low values
Outline: as §2

N140 = test: qHTS profiling for inhibitors of Plasmodium falciparum proliferation (AID 504749); further: potency means the concentration at half of the fitted maximal effect; details: P. falciparum in erythrocytes, SYBR Green DNA, 72 h; series mostly up to 28.7 µM
Outline: as §1

P93_24 = test: as above; details: P. falciparum in erythrocytes, SYBR Green DNA, 72 h; series mostly up to 28.7 µM
Outline: as §1

P94_40 = test: as above; details: P. falciparum in erythrocytes, SYBR Green DNA, 72 h; series mostly up to 28.7 µM
Outline: as §1

PAD = test: as above; details: P. falciparum in erythrocytes, SYBR Green DNA, 72 h; series mostly up to 28.7 µM
Outline: as §1

TAB113 = test: as above; details: P. falciparum in erythrocytes, SYBR Green DNA, 72 h; series mostly up to 28.7 µM
Outline: as §1

HEK293 = test: Cytotoxic Profiling of Annotated Libraries Using Quantitative High-Throughput Screening (AID 1296008); details: Five cell lines viability, CellTiter-Glo ATP luminescence, 48-72 h; max response: hits give low values; further: potency means the concentration at half of the fitted maximal effect; on max response: on the % scale 0 is the no-effect control and ±100 the full control effect
Outline: as §2

HaCat [1] = test: as above; details: Five cell lines viability, CellTiter-Glo ATP luminescence, 48-72 h; max response: hits give low values
Outline: as §2

HACAT [2] = test: qHTS assay to identify novel small-molecules to repurpose for Merkel cell carcinoma treatment (AID 1296009); details: MCC and control cell lines, CellTiter-Glo viability, 72 h; at 44.8 µM (top of the series) unless noted
Outline: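 72 hr, 37 degree celsius; NPC 8-pt / MIPE 11-pt dose response; compound pinned in DMSO; CellTiter-Glo, 10 min RT, luminescence; normalized to no-cell and DMSO controls.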
Further: nearly all actives have a fitted effect of over 60% in size.

CC(=O)OCC(=O)[C@@]1(OC(C)=O)[C@@H](C)C[C@H]2[C@@H]3C[C@H](F)C4=CC(=O)C=C[C@]4(C)[C@@]3(F)[C@@H](O)C[C@@]21C
inactive: Potency (JCK) | Potency (PC15) | Potency (PC26) | Potency (PC49) | Potency (SC27B) | Potency (TAB109) | Potency (TAB165) | outcome (CRL-7250) | max response (KB-3-1) 6.89% | max response (NIH3T3) -5%
active: Potency (W2) 6.01 µM

COc1ccc(CCN2CCC(Nc3nc4ccccc4n3Cc3ccc(F)cc3)CC2)cc1
active: Potency (JCK) 6.31 µM | Potency (N140) 3.55 µM | Potency (P93_24) 2.82 µM | Potency (P94_40) 3.16 µM | Potency (PAD) 3.98 µM | Potency (PC15) 6.31 µM | Potency (PC26) 6.75 µM | Potency (PC49) 4.47 µM | Potency (SC27B) 3.98 µM | Potency (TAB109) 2.51 µM | Potency (TAB113) 3.98 µM | Potency (TAB165) 2.82 µM | Potency (W2) 3.01 µM | Potency (HEK293) 9.44 µM | Potency (NIH3T3) 4.73 µM

COc1ccc(/C=C/C(=O)c2ccc(OC)cc2OC)cc1
inactive: max response (HaCat [1]) -62.6% | max response (NIH3T3) -18.9%
active: Potency (JCK) 8.91 µM | Potency (N140) 11.2 µM | Potency (P93_24) 8.91 µM | Potency (P94_40) 10 µM | Potency (PAD) 10 µM | Potency (PC15) 7.08 µM | Potency (PC26) 7.57 µM | Potency (PC49) 5.62 µM | Potency (SC27B) 10 µM | Potency (TAB109) 7.08 µM | Potency (TAB113) 8.91 µM | Potency (TAB165) 4.47 µM | Potency (W2) 4.26 µM

Oc1c(I)cc(Cl)c2cccnc12
inactive: Potency (JCK) | Potency (P93_24) | Potency (PC15) | Potency (PC26) | Potency (PC49) | Potency (W2) | outcome (HaCat [1]) | outcome (HACAT [2])
active: Potency (P94_40) 12.6 µM | Potency (TAB109) 12.6 µM | Potency (TAB165) 12.6 µM

Cc1c(C)n(CCN(C)C)c2ccc(C(=O)OCCN(C)C)cc12
active: Potency (NIH3T3) 7.5 µM
inactive: Potency (JCK) | Potency (N140) | Potency (P93_24) | Potency (P94_40) | Potency (PAD) | Potency (PC15) | Potency (PC26) | Potency (PC49) | Potency (SC27B) | Potency (TAB109) | Potency (TAB113) | Potency (TAB165) | outcome (HaCat [1]) | max response (KB-3-1) 2.08% | outcome (HACAT [2])

CN(C(=O)CN(CCO)CC(=O)N(C)C(C)(C)Cc1ccccc1)C(C)(C)Cc1ccccc1
active: Potency (W2) 3.61 µM
inactive: Potency (JCK) | Potency (P93_24) | Potency (P94_40) | Potency (PAD) | Potency (PC15) | Potency (PC26) | Potency (PC49) | Potency (SC27B) | Potency (TAB109) | Potency (TAB113) | max response (HaCat [1]) -0.203% | max response (KB-3-1) -13.8%

O=C(COc1ccc(Cl)cc1)N1CCN(Cc2ccc3c(c2)OCO3)CC1
inactive: Potency (JCK) | Potency (N140) | Potency (P93_24) | Potency (P94_40) | Potency (PAD) | Potency (PC15) | Potency (PC26) | Potency (PC49) | Potency (SC27B) | Potency (TAB109) | Potency (TAB113) | Potency (TAB165) | Potency (W2) | max response (CRL-7250) -27.2% | max response (NIH3T3) 0.953%

O=C(CCN1CCC(c2ccccc2)C1)c1ccc2c(c1)OCCO2 (configuration not stated)
inactive: Potency (JCK) | Potency (N140) | Potency (PAD) | Potency (PC15) | Potency (PC26) | Potency (PC49) | Potency (SC27B) | Potency (TAB109) | Potency (TAB113) | Potency (TAB165) | Potency (W2) | outcome (HaCat [1]) | max response (KB-3-1) -5.38% | outcome (HACAT [2])

CC(=O)Nc1c(I)cc(I)c(C(=O)O)c1I
inactive: Potency (JCK) | Potency (N140) | Potency (P94_40) | Potency (PAD) | Potency (PC15) | Potency (PC26) | Potency (PC49) | Potency (SC27B) | Potency (TAB109) | Potency (TAB113) | Potency (TAB165) | Potency (W2) | max response (HaCat [1]) 4.29% | max response (KB-3-1) -17.1% | outcome (NIH3T3)

Oc1c(I)cc(I)c2cccnc12
inactive: Potency (JCK) | Potency (PC49) | Potency (SC27B) | Potency (TAB113) | outcome (HaCat [1]) | max response (KB-3-1) -18.8% | outcome (HACAT [2])
active: Potency (P94_40) 11.2 µM

CN1CCN(CCCN2c3ccccc3Sc3ccc(S(=O)(=O)N(C)C)cc32)CC1
active: Potency (P93_24) 3.16 µM | Potency (P94_40) 3.16 µM | Potency (PAD) 3.98 µM | Potency (TAB165) 3.98 µM | Potency (W2) 2.03 µM
inactive: outcome (HaCat [1]) | max response (KB-3-1) -2.22% | outcome (HACAT [2])

CC(C)N=C(N)/N=C(\N)Nc1ccc(Cl)cc1
active: Potency (PC15) 0.708 µM | Potency (PC26) 1.61 µM | Potency (W2) 1.28 µM
inactive: Potency (TAB113) | max response (HaCat [1]) 0.505% | max response (KB-3-1) -14.7%
